What was measured:
Test in all cases: DAPPL (digital affinity profiling via proximity ligation, sequencing); 10 mM Tris-HCl pH 7.5, 50 mM NaCl, 1 mM DTT, 4% glycerol, room temperature, 30 min; GST-TFs on glutathione beads, 16-mer random dsDNA library, 0.1% formaldehyde crosslink after washing; high values mean tight binding
Settings in all cases: protein: recombinant; tags: N-terminal GST; dsDNA, one strand shown
FLI1 = target: T1, FLI1 (Homo sapiens, UniProt Q01543 1-452)
T1 sequence: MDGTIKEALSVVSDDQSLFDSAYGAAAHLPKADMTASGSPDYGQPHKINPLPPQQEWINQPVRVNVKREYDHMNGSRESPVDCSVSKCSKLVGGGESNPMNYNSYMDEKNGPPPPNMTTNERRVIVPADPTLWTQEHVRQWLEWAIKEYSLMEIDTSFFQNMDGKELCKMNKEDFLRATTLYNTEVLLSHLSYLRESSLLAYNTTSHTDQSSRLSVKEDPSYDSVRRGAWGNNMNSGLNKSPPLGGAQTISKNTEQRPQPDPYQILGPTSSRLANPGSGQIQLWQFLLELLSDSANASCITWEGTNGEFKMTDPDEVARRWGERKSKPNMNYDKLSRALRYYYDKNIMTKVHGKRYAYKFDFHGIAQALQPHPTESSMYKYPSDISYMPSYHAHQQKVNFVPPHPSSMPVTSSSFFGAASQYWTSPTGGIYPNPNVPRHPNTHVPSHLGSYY
Procedure, shortened: (§1)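 Sequencing on an Illumina NextSeq500 followed washing, crosslinking with 0.1% formaldehyde, proximity ligation (BsaI/T4 ligase, 1 h, 37 °C) and PCR amplification of pools that had been incubated for 30 min at room temperature with 200 nmole of a random double-stranded 16-mer DNA library in Tris/NaCl/DTT/glycerol buffer. Each pool held DNA-barcoded human transcription factors, expressed in yeast as GST fusions and captured on glutathione beads, plus a tag-only sample. Binding signal is a hexamer's read frequency for a factor divided by its frequency in the tag-only sample.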

ELK1 = target: T2, ELK1 (Homo sapiens, UniProt P19419 1-428)
T2 sequence: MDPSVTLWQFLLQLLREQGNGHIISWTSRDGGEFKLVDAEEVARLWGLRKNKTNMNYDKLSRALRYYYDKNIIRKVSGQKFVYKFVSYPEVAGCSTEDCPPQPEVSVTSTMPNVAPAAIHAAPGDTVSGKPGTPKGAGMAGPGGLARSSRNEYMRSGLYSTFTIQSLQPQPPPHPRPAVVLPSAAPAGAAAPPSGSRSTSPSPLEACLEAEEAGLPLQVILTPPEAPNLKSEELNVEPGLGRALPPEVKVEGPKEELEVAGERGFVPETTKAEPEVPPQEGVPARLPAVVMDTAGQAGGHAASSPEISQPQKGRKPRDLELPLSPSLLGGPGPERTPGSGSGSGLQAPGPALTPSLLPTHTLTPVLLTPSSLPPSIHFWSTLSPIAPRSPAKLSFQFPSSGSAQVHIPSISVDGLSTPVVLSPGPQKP
Procedure, shortened: as §1

GABPA = target: T3, GABPA (Homo sapiens, UniProt Q06546 1-454)
T3 sequence: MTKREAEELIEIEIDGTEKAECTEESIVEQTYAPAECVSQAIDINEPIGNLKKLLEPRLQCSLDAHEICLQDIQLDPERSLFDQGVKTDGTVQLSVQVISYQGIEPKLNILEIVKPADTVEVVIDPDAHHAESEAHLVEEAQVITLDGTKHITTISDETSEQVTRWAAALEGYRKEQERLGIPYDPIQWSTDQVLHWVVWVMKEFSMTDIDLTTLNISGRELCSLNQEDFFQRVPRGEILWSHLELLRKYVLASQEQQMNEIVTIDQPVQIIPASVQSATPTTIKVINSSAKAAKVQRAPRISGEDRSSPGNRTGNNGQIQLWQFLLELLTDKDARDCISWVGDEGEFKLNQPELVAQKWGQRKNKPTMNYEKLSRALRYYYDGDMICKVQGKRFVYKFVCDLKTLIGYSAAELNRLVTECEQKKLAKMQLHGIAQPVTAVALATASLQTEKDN
Procedure, shortened: as §1

ERG = target: T4, ERG (Homo sapiens, UniProt P11308 1-479)
T4 sequence: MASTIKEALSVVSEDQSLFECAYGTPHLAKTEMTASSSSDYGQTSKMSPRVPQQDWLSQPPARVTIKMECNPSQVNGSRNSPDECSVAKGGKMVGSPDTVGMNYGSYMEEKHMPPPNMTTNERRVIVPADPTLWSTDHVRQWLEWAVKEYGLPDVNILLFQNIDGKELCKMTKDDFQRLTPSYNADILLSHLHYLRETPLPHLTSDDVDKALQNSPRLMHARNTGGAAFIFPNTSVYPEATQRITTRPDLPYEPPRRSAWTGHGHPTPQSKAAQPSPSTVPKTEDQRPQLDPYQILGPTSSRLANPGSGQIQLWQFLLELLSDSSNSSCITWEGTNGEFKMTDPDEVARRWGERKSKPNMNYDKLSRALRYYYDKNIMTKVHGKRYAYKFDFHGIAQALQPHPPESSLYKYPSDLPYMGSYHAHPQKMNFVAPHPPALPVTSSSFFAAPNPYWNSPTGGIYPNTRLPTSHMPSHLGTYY
Procedure, shortened: as §1

ELF1 = ELF1 (Homo sapiens, UniProt P32519 1-619)
Chain of ELF1 (P32519 whole entry): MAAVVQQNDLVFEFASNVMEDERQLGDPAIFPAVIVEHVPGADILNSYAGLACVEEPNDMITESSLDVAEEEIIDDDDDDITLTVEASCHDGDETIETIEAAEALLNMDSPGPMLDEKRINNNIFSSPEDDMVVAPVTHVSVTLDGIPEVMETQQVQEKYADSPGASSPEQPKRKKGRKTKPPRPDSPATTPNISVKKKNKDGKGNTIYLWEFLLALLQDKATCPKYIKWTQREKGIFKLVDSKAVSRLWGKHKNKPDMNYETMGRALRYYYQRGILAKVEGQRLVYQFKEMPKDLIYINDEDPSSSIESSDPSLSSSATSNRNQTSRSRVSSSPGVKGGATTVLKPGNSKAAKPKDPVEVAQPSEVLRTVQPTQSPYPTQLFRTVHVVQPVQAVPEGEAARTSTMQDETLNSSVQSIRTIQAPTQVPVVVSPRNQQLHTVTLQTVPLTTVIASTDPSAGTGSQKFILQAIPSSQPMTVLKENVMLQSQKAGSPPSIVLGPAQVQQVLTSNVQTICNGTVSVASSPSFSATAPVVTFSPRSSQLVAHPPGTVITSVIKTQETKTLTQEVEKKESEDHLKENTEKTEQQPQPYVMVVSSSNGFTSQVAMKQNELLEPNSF
Procedure, shortened: as §1

EHF = target: T5, EHF (Homo sapiens, UniProt Q9NZC4 1-300)
T5 sequence: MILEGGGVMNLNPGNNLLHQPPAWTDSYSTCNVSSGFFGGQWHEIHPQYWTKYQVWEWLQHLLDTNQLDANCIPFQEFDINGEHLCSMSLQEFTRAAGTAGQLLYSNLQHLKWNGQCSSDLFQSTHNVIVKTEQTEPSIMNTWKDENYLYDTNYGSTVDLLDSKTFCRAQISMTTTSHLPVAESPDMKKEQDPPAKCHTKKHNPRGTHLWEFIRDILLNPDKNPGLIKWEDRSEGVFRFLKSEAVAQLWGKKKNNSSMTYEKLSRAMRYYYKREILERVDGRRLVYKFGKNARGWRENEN
Procedure, shortened: as §1

SPI1 = SPI1 (Homo sapiens, UniProt P17947 1-270)
Procedure, shortened: as §1

SPIB = SPIB (Homo sapiens, UniProt Q01892 1-262)
Chain of SPIB (Q01892 whole entry): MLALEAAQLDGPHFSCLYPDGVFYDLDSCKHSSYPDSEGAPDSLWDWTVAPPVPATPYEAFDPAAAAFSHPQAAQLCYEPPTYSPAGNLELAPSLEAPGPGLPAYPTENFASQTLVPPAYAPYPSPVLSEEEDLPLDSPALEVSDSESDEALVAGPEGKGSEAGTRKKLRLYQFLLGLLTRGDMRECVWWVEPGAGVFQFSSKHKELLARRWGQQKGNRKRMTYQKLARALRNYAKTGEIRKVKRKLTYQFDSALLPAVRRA
Procedure, shortened: as §1

ELK3 = target: T6, ELK3 (Homo sapiens, UniProt P41970 1-407)
T6 sequence: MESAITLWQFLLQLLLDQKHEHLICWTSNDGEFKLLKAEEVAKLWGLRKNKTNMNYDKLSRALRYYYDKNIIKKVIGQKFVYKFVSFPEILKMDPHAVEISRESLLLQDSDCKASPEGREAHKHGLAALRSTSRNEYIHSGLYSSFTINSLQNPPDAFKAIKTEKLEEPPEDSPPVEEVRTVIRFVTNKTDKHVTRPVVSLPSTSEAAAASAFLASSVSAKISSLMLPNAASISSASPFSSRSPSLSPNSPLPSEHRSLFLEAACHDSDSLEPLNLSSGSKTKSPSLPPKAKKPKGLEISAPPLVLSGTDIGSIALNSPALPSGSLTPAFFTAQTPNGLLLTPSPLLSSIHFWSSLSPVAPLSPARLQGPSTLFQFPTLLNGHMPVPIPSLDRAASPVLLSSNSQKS
Procedure, shortened: as §1

Row | Sequence | binding signal (FLI1) | binding signal (ELK1) | binding signal (GABPA) | binding signal (ERG) | binding signal (ELF1) | binding signal (EHF) | binding signal (SPI1) | binding signal (SPIB) | binding signal (ELK3)
1 | CACTCG | 1.1 fold enrichment (6-mer frequency, TF over GST control) | 1.26 fold enrichment (6-mer frequency, TF over GST control) | 1.08 fold enrichment (6-mer frequency, TF over GST control) | 1.15 fold enrichment (6-mer frequency, TF over GST control) | 1.2 fold enrichment (6-mer frequency, TF over GST control) | 1.18 fold enrichment (6-mer frequency, TF over GST control) | 1.01 fold enrichment (6-mer frequency, TF over GST control) | 1.18 fold enrichment (6-mer frequency, TF over GST control) | 1.2 fold enrichment (6-mer frequency, TF over GST control)
2 | TATTGC | 1.39 fold enrichment (6-mer frequency, TF over GST control) | 1.33 fold enrichment (6-mer frequency, TF over GST control) | 1.44 fold enrichment (6-mer frequency, TF over GST control) | 1.31 fold enrichment (6-mer frequency, TF over GST control) | 1.41 fold enrichment (6-mer frequency, TF over GST control) | 1.3 fold enrichment (6-mer frequency, TF over GST control) | 1.32 fold enrichment (6-mer frequency, TF over GST control) | 1.37 fold enrichment (6-mer frequency, TF over GST control) | 1.3 fold enrichment (6-mer frequency, TF over GST control)
3 | ACACAT | 1.34 fold enrichment (6-mer frequency, TF over GST control) | 1.25 fold enrichment (6-mer frequency, TF over GST control) | 1.17 fold enrichment (6-mer frequency, TF over GST control) | 1.31 fold enrichment (6-mer frequency, TF over GST control) | 1.25 fold enrichment (6-mer frequency, TF over GST control) | 1.35 fold enrichment (6-mer frequency, TF over GST control) | 1.21 fold enrichment (6-mer frequency, TF over GST control) | 1.21 fold enrichment (6-mer frequency, TF over GST control) | 1.32 fold enrichment (6-mer frequency, TF over GST control)
4 | TAACTC | 1.3 fold enrichment (6-mer frequency, TF over GST control) | 1.22 fold enrichment (6-mer frequency, TF over GST control) | 1.23 fold enrichment (6-mer frequency, TF over GST control) | 1.11 fold enrichment (6-mer frequency, TF over GST control) | 1.29 fold enrichment (6-mer frequency, TF over GST control) | 1.16 fold enrichment (6-mer frequency, TF over GST control) | 1.18 fold enrichment (6-mer frequency, TF over GST control) | 1.21 fold enrichment (6-mer frequency, TF over GST control) | 1.18 fold enrichment (6-mer frequency, TF over GST control)
5 | TTGATT | 1.48 fold enrichment (6-mer frequency, TF over GST control) | 1.32 fold enrichment (6-mer frequency, TF over GST control) | 1.31 fold enrichment (6-mer frequency, TF over GST control) | 1.29 fold enrichment (6-mer frequency, TF over GST control) | 1.29 fold enrichment (6-mer frequency, TF over GST control) | 1.26 fold enrichment (6-mer frequency, TF over GST control) | 1.18 fold enrichment (6-mer frequency, TF over GST control) | 1.26 fold enrichment (6-mer frequency, TF over GST control) | 1.2 fold enrichment (6-mer frequency, TF over GST control)
6 | CATCAC | 1.1 fold enrichment (6-mer frequency, TF over GST control) | 1.1 fold enrichment (6-mer frequency, TF over GST control) | 1.18 fold enrichment (6-mer frequency, TF over GST control) | 1.15 fold enrichment (6-mer frequency, TF over GST control) | 1.19 fold enrichment (6-mer frequency, TF over GST control) | 1.13 fold enrichment (6-mer frequency, TF over GST control) | 1.11 fold enrichment (6-mer frequency, TF over GST control) | 1.11 fold enrichment (6-mer frequency, TF over GST control) | 1.05 fold enrichment (6-mer frequency, TF over GST control)
7 | TTTCTG | 1.4 fold enrichment (6-mer frequency, TF over GST control) | 1.35 fold enrichment (6-mer frequency, TF over GST control) | 1.36 fold enrichment (6-mer frequency, TF over GST control) | 1.33 fold enrichment (6-mer frequency, TF over GST control) | 1.34 fold enrichment (6-mer frequency, TF over GST control) | 1.38 fold enrichment (6-mer frequency, TF over GST control) | 1.42 fold enrichment (6-mer frequency, TF over GST control) | 1.3 fold enrichment (6-mer frequency, TF over GST control) | 1.46 fold enrichment (6-mer frequency, TF over GST control)
